Data published in PubChem BioAssay (NCI).
Compounds without any hit were thinned out: in the full panel of roughly 79,000, 15% have a hit. Calls of active or inactive are those of the source. Rule as the data show it: active = growth inhibition above about 70%; inactive = the rest.

Key:
[1] = NCI Yeast Anticancer Drug Screen. Data for the rad50 strain (AID 155);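 also: 0% = growth of vehicle-only cultures of the same strain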; details: S. cerevisiae rad50 strain growth inhibition, active compounds read high
Procedure, shortened: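 Inhibition values express reduced yeast growth in compound-treated cultures relative to vehicle-treated controls.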

[2] = NCI Yeast Anticancer Drug Screen. Data for the mec2-1 strain (AID 157); details: S. cerevisiae mec2-1 strain, active compounds read high
Procedure, shortened: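 Yeast mec2-1 mutant treated with compound. Readout: growth inhibition vs vehicle controls.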

[3] = NCI Yeast Anticancer Drug Screen. Data for the sgs1 mgt1 strain (AID 161);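 also: 0% = growth of cultures given vehicle only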; details: S. cerevisiae sgs1 mgt1 strain, active compounds read high
Procedure, shortened: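 Test agents were incubated with a DNA-repair-mutant yeast strain. Growth was then read and compared against vehicle-treated controls.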

[4] = NCI Yeast Anticancer Drug Screen. Data for the cln2 rad14 strain (AID 165);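 also: 0% = growth equal to vehicle treated cultures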; details: S. cerevisiae cln2 rad14 strain, active compounds read high
Procedure, shortened: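 cln2 rad14 yeast strain; compound exposure; growth inhibition read vs vehicle controls.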

[5] = NCI Yeast Anticancer Drug Screen. Data for the bub3 strain (AID 167); details: S. cerevisiae bub3 mutant strain, active compounds read high
Procedure, shortened: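 Steps: expose the mutant yeast strain to compound; grow alongside vehicle-treated cultures; measure growth; express inhibition against the vehicle cultures.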

[6] = NCI Yeast Anticancer Drug Screen. Data for the mlh1 rad18 strain (AID 175); details: S. cerevisiae mlh1 rad18 strain growth inhibition, active compounds read high
Procedure, shortened: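 Yeast w/ defined DNA-repair lesions; compound exposure; growth vs vehicle controls → % inhibition.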

[7] = at 5.0 µM (retest, dose inferred, filed as 0.5)
[8] = at 50.0 µM (retest, dose inferred, filed as 5.0)

Measured: growth inhibition

COc1ccc(C2Oc3ccc(Cl)cc3C=C2[N+](=O)[O-])cc1 (configuration not stated)
active: [1]; [7] 99% | [1]; [8] 93% | [1]; at 50.0 µM 80.4% | [2]; [7] 99% | [2]; [8] 95% | [2]; at 50.0 µM 87.1% | [3]; [7] 99% | [3]; [8] 95% | [3]; at 50.0 µM 82.5% | [4]; [7] 99% | [4]; [8] 93% | [4]; at 50.0 µM 83.2% | [5]; [7] 99% | [5]; [8] 94% | [5]; at 50.0 µM 84.4% | [6]; [7] 99% | [6]; [8] 95% | [6]; at 50.0 µM 79%

O=C(Nc1ccc(Cl)cc1)NS(=O)(=O)c1ccc2c(c1)CCC2
inactive: [1]; [7] -18% | [1]; [8] 35% | [1]; at 50.0 µM 59.2% | [2]; [7] -40% | [2]; [8] 16% | [2]; at 50.0 µM 39.4% | [3]; [7] -30% | [3]; [8] 57% | [3]; at 50.0 µM 69.8% | [4]; [7] -23% | [4]; [8] 38% | [4]; at 50.0 µM 59% | [5]; [7] -14% | [5]; [8] 62% | [5]; at 50.0 µM 30.4% | [6]; [7] -47% | [6]; [8] 27% | [6]; at 50.0 µM 45.6%

O=C(OCc1ccccc1)C(O)c1ccccc1 (configuration not stated)
inactive: [1]; [7] -2% | [1]; [8] 16% | [1]; at 50.0 µM 24.1% | [2]; [7] 2% | [2]; [8] 6% | [2]; at 50.0 µM -7.1% | [3]; [7] -1% | [3]; [8] 3% | [3]; at 50.0 µM -14.7% | [4]; [7] -4% | [4]; [8] 1% | [4]; at 50.0 µM 41.1% | [5]; [7] -3% | [5]; [8] -2% | [5]; at 50.0 µM 18.4% | [6]; [7] -1% | [6]; [8] 10% | [6]; at 50.0 µM 16.2%

CCS(=O)(=O)c1ccc(NC(=O)OC2CC(C)CCC2C(C)C)cc1 (configuration not stated)
inactive: [1]; [7] 14% | [2]; [7] 18% | [3]; [7] 15% | [4]; [7] 12% | [5]; [7] 11% | [6]; [7] 20%
active: [1]; [8] 90% | [1]; at 50.0 µM 90.5% | [2]; [8] 94% | [2]; at 50.0 µM 91.6% | [3]; [8] 91% | [3]; at 50.0 µM 89.5% | [4]; [8] 91% | [4]; at 50.0 µM 86.7% | [5]; [8] 94% | [5]; at 50.0 µM 90.8% | [6]; [8] 92% | [6]; at 50.0 µM 92.1%
